The campaign covered roughly 330,000 compounds. About 4,200 (1.3%) were called active. Roughly 6% stayed inconclusive and do not appear here. For the sample, actives were picked, then their nearest neighbours and some compounds at random. Unmarked numbers belong to inactive results. The call rests on the fitted dose curve; in most records, active means well fitted activation curve with a large enough effect; inconclusive means small, poorly fitted or top-dose-only effect; inactive means no such curve, though single readings can be large or run the other way.
Potency means the concentration at half of the fitted maximal effect.

A short description of the assay: qHTS screen for small molecules that induce genotoxicity in human embryonic kidney (HEK293T) cells expressing luciferase-tagged ELG1. Further: nearly all actives have a fitted effect of over 60% in size. On activity change, positive = activation: % of control where 0% means no effect. Conditions: HEK293T ELG1-luciferase reporter, luminescence, 16 h; series mostly up to 46 µM; activity change, positive = activation: at the top concentration. Put shortly:
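Genotoxicity was scored as increased ELG1-luciferase reporter signal, measured by ONE-Glo luminescence (30 min, room temperature). Compound or vehicle exposure of the HEK293T reporter cells lasted 16 hr at 37°C.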
In general terms: qHTS replaces the single test concentration by a dilution series.
`O=C(Nc1ccon1)c1cccc(Cl)c1`: the “activity change, positive = activation” value is 0.203%.

Regarding `COC(=O)C1C(=O)c2c([nH]c(C(=O)OCCSC)c2C)CC1C` (stereo unspecified), the Potency was 16.4 µM (active).

Consider `Cn1c(=NC(=O)c2cnccn2)sc2ccccc21`, for which the Potency was 8.2 µM (active).

As to `COC(=O)C1CCN(C(=O)COC(=O)c2cc(S(=O)(=O)N3CCOCC3)ccc2C)CC1`, the “activity change, positive = activation” value is -1.29%.

Regarding `O=C(CCc1ccc(S(=O)(=O)N2CCOCC2)cc1)OCC(=O)c1ccc(Br)cc1`, the “activity change, positive = activation” value was -0.314%.

Regarding `Cc1cc(C)cc(NS(=O)(=O)c2ccc(F)cc2)c1`, the “activity change, positive = activation” value is -4.39%.

As to `Cc1cccnc1CC(C)NC(=O)c1cc(COc2cncc(Cl)c2)on1` (stereo unspecified), the “activity change, positive = activation” value is 0.0531%.

`COc1ccc(C2CC(c3cccs3)=Nc3ccccc3S2)cc1OC` (stereo unspecified): the “activity change, positive = activation” value is 0.582%.

Take `COc1ccc2c(Cl)c(C(=O)NCc3ccco3)sc2c1`: the Potency is 10 µM (active).

With `Cc1cccc(C)c1OC(=O)CSc1nnc(-c2ccccc2)o1`, the “activity change, positive = activation” value is 2.25%.

With `Cc1ccc(S(=O)(=O)N2CCN(C(=O)Cn3c(=O)cnc4ccccc43)CC2)c(C)c1`, the “activity change, positive = activation” value is -6.79%.

With `Cc1cc(C(=O)NNC(=O)c2ccccc2O)c(C)o1`, the “activity change, positive = activation” value is 0.664%.

Consider `COc1ccc(N(Cc2ccccc2)S(=O)(=O)c2cccc(C(=O)O)c2)cc1`, for which the “activity change, positive = activation” value is 0.954%.

With `O=C(OCC(=O)N1CCCCCC1)c1ccc(Br)c(S(=O)(=O)N2CCOCC2)c1`, the “activity change, positive = activation” value is -3.75%.

Turning to `c1ccc2[nH]c(-c3nc4ccccc4[nH]3)nc2c1`, the Potency was 1.03 µM (active).

For `COc1ccc(-c2noc(CNC(=O)C(C)Oc3ccccc3)n2)cc1` (stereo unspecified), the “activity change, positive = activation” value is -8.44%.

For the molecule `Cc1cc(NC(=O)COC(=O)/C=C/c2ccc(C)o2)no1`, the “activity change, positive = activation” value was -0.158%.

Turning to `C=CCC[C@H](Cc1ccc(F)cc1)C(=O)OC[C@@H](Cc1c[nH]c2ccccc12)NC(=O)[C@H](CC=C)CC(=O)N[C@H](CO)Cc1ccccc1`, the “activity change, positive = activation” value is -3.43%.

Turning to `O=C(C[C@@H]1C/C=C\CCC(=O)OC[C@@H]2CCCN2C1=O)NCCO`, the “activity change, positive = activation” value was 3.18%.

In the case of `O=C(COC(=O)c1ccc(F)cc1)NCC1COc2ccccc2O1` (stereo unspecified), the “activity change, positive = activation” value is -2.33%.

Take `COc1ccc(-c2[nH]nc(-c3ccccc3)c2-c2nc3ccccc3[nH]2)cc1`: the “activity change, positive = activation” value is -0.244%.

As to `CCC(C)N(C)C1CCN(C(=S)Nc2ccc(OC)cc2)CC1` (stereo unspecified), the “activity change, positive = activation” value was -2.36%.

With `Cc1ccc(NC(=O)c2cnc(SCC(=O)NCC3CCCO3)n(C)c2=O)cc1` (stereo unspecified), the Potency is 20.6 µM (active).

As for `CC1O[C@H](OC2C(COC3OC(CO)C(O)[C@H](O)C3O)OC(OC3CC[C@]4(C)C(CC[C@@]5(C)[C@@H]4C=C[C@]46OC[C@@]7(CCC(C)(C)C[C@H]74)C(O)C[C@@]56C)C3(C)C)C(O)C2O)C(O)C(O)C1O` (stereo partly specified), the “activity change, positive = activation” value was 2.19%.

For the molecule `COc1ccc(COC(=O)c2n[nH]c3ccccc23)cc1F`, the Potency was 14.6 µM (active).

For `Cc1ccc(-n2c(C)cc(C(=O)CN3C(=O)C(=O)N(C4CCCC4)C3=O)c2C)cc1`, the “activity change, positive = activation” value was -6.37%.

As to `COc1cc(C=NNC(=O)c2cccnc2)ccc1OC(=O)c1ccccc1F`, the “activity change, positive = activation” value is 0.184%.

With `NC[C@H](Cc1ccccc1)NCCc1cc(C(F)(F)F)cc(C(F)(F)F)c1`, the “activity change, positive = activation” value is 0.0851%.

With `COc1cccc(-c2ccc3c(c2)S(=O)(=O)c2cccc(C(=O)O)c2C3=O)c1OC`, the “activity change, positive = activation” value is 2.09%.

Consider `CC(C)NC(=O)Nc1cccc2c1O[C@@H](CN(C)S(=O)(=O)c1ccc(F)cc1)[C@@H](C)CN([C@H](C)CO)C2=O`, for which the “activity change, positive = activation” value was 8.21%.

Regarding `O=C(Nc1ccccc1)c1ccc2c(c1)OCO2`, the Potency was 9.2 µM (active).

Consider `Cc1ccc(S(=O)(=O)N2CCN(C(=O)CN3C(=O)NC(C)(c4ccc(Cl)cc4)C3=O)CC2)c(C)c1` (stereo unspecified), for which the “activity change, positive = activation” value is -3.81%.

For the molecule `CCSc1nnc(NC(=O)c2ccc(C)cc2)s1`, the Potency was 1.64 µM (active).

Take `CCN(CC)S(=O)(=O)c1ccc(N2CCCC2)c(NC(=O)c2ccc([N+](=O)[O-])o2)c1`: the “activity change, positive = activation” value was -2.57%.

With `Cc1ccc(OCC(=O)Nc2ccc(-c3nc4ncccc4o3)cc2)cc1`, the “activity change, positive = activation” value was 5.43%.

Take `Cc1cc(C(C)(C)C)n2nc(C)c(-c3ccccc3)c2n1`: the “activity change, positive = activation” value was -0.426%.

For `CCOC(=O)[C@H]1[C@H]2COc3ccccc3[C@@H]2N2C(=O)CN(Cc3ccccc3)C(=O)[C@@]12C`, the “activity change, positive = activation” value was 0.713%.

Take `COc1cccc(/C=C/c2ccc3ccccc3n2)c1OC(C)=O`: the Potency is 0.206 µM (active).

As to `Cc1cccc(-n2ncc(Cl)c(Cl)c2=O)c1`, the “activity change, positive = activation” value was -13.8%.

Consider `COc1ccc(CCOC2OC(CO)C(OC(=O)/C=C/c3ccc(O)c(OC)c3)C(O[C@H]3O[C@@H](C)[C@H](O)[C@@H](O)[C@H]3O)C2O)cc1O` (stereo partly specified), for which the “activity change, positive = activation” value is 1.06%.

For the molecule `N/C(=N\OC(=O)Cc1ccc([N+](=O)[O-])cc1)c1ccccn1`, the “activity change, positive = activation” value is 12%.

Take `COc1ccc(-n2cnc3cc(C(=O)NC4CCCC4)ccc32)cc1`: the “activity change, positive = activation” value is 12.1%.

With `CN1CCN(c2ccc(NC(=O)c3cc(Cl)c4c(c3)OCCO4)cc2)CC1`, the “activity change, positive = activation” value is 9.93%.

For the molecule `COc1ccc(CN2C(CC(=O)Nc3cccnc3)c3ccc(C(F)(F)F)cc3S2(=O)=O)cc1` (stereo unspecified), the “activity change, positive = activation” value is -0.505%.

In the case of `COc1ccc(-c2nnc(SCc3cccnc3)o2)cc1`, the “activity change, positive = activation” value is 15.4%.

On to `Cc1ccc2nc(N3CCN(C(=O)c4ccco4)CC3)sc2c1`, for which the “activity change, positive = activation” value was 11.9%.

On to `COc1ccccc1CSc1ncc(-c2ccc([N+](=O)[O-])cc2)[nH]1`, for which the “activity change, positive = activation” value was -0.532%.

Consider `Cc1ccc(-n2nc3cc(C)c(NC(=O)c4cccnc4)cc3n2)cc1`, for which the “activity change, positive = activation” value is 15.3%.

For `CC(=O)Nc1ccc(-c2nc3ccccc3o2)cc1`, the Potency was 3.26 µM (active).

Take `O=C(NC1CCCC1)c1cc(-c2ccccc2)on1`: the Potency was 9.2 µM (active).

For `COC(=O)CSc1nnc(-c2cccnc2)o1`, the “activity change, positive = activation” value is 1.66%.

As to `COc1cccc(CC(=O)OCC(=O)NCc2ccc3c(c2)OCO3)c1`, the “activity change, positive = activation” value is 0.92%.

Regarding `COc1ccccc1NC(=O)C1=C(C)NC(=O)NC1c1ccc(C)s1` (stereo unspecified), the “activity change, positive = activation” value was 5.02%.

Consider `Cc1cc(/C=C2/NC(=O)NC2=O)c(C)n1-c1cccnc1`, for which the “activity change, positive = activation” value is 8.4%.

As for `COc1ccc(-c2csc(NC(=O)COC(=O)Cc3ccc(Cl)cc3Cl)n2)cc1`, the Potency is 23.1 µM (active).

For `S=c1[nH]c(-c2cccs2)cn1-c1ccccc1`, the “activity change, positive = activation” value was 13%.

For `CCCCNc1c(-c2cccc(Sc3ccc(OC)cc3)c2)nc2ccccn12`, the “activity change, positive = activation” value is -5.54%.

As for `Cc1cccc(NC(=O)c2ccc(S(=O)(=O)N(C)c3ccccc3)cc2)n1`, the “activity change, positive = activation” value is -8.84%.

Regarding `Cc1sc(NC(=O)c2ccc3ncsc3c2)c(C(N)=O)c1C`, the Potency is 2.31 µM (active).

Turning to `CC(Sc1ccccc1F)C(=O)Nc1cccc(S(=O)(=O)N2CCOCC2)c1` (stereo unspecified), the “activity change, positive = activation” value was -0.0904%.

`CC(C)C(=O)NCc1cc(-c2ccc(Cl)cc2)no1`: the “activity change, positive = activation” value is 7.48%.

As to `N#CC(Cc1cc2ccccc2n1S(=O)(=O)c1ccccc1)OCc1ccccc1` (stereo unspecified), the “activity change, positive = activation” value is -2.05%.

With `O=C(Nc1ccc(NC(=O)c2ccc3c(c2)OCO3)cc1)c1cccc(Cl)c1`, the “activity change, positive = activation” value was 14.4%.

As for `CN(Cc1ccc(CNC[C@H]2O[C@@H](n3cnc4c(N)ncnc43)[C@H](O)[C@@H]2O)o1)S(C)(=O)=O`, the “activity change, positive = activation” value was 0.515%.

Take `CC(C)(C)OC(=O)CNC(=O)c1[nH]cnc1C(=O)N[C@@H](CCCCN)C(=O)OC(C)(C)C`: the “activity change, positive = activation” value was -1.61%.

As to `COc1ccc(S(=O)(=O)N(C)C[C@@H]2Oc3ccc(NC(=O)Nc4c(C)noc4C)cc3C(=O)N([C@H](C)CO)C[C@@H]2C)cc1`, the “activity change, positive = activation” value is 3.81%.

As for `O=C(CSc1ccc(-c2ccc(F)cc2)nn1)Nc1ccc2c(c1)OCCO2`, the “activity change, positive = activation” value was 0.784%.

With `Cc1ccc(O)c(NC(=O)c2cc(-c3ccco3)on2)c1`, the Potency is 20.6 µM (active).

In the case of `C/C=C/c1ccc(OCC(=O)NNC(=O)CN(C)S(=O)(=O)c2ccc(C)cc2)c(OC)c1`, the “activity change, positive = activation” value is 0.0839%.

Consider `COc1ccc2nc(NC(=O)NC3CCCCC3)sc2c1`, for which the “activity change, positive = activation” value is 21%.

For `C=CCNC(=O)c1cc(-c2ccccc2O)on1`, the Potency is 18.4 µM (active).

Take `O=C(OCC(=O)N1CCCCCC1)c1ccc(Cl)nc1`: the “activity change, positive = activation” value is 0.144%.

As for `COc1ccc(-c2n[nH]c(C)c2-c2ccccc2OC)c(O)c1`, the “activity change, positive = activation” value is -8.55%.

Take `COC(=O)[C@]1(CC(C)C)N[C@H](c2ccc(SC3CCCCC3)cc2)[C@@H]2C(=O)N(C)C(=O)[C@@H]21`: the “activity change, positive = activation” value was -8.21%.

For the molecule `O=C1c2ccccc2[C@@H]2C[C@@H](O)[C@H](Nc3ccccc3Cl)CCN12`, the “activity change, positive = activation” value was -1.05%.

In the case of `COc1ccc(NC(=S)N2CCc3cc(OC)c(OC)cc3C2)cc1`, the “activity change, positive = activation” value is -1.11%.

Take `CN(C)S(=O)(=O)c1ccc2oc(SCC(=O)Nc3ccccc3F)nc2c1`: the Potency is 10.3 µM (active).

For the molecule `COc1cc(C(=O)NC2CCN(C)CC2)ccc1Nc1ncc2c(n1)N(C1CCC(O)CC1)CCC(=O)N2C` (stereo unspecified), the “activity change, positive = activation” value was 11.5%.

Turning to `Cc1ccc(C(=O)NCC(=O)NC2CC2)cc1`, the “activity change, positive = activation” value is 3.52%.

For `Oc1ccc(/C=N/Nc2nc(-c3ccccc3F)nc3ccccc23)c(O)c1`, the “activity change, positive = activation” value is -11.4%.

With `COc1cc(/C=N\Nc2ccc([N+](=O)[O-])cn2)ccc1OCC(=O)O`, the “activity change, positive = activation” value is -0.169%.

Consider `CC(=O)C1(C)N(O)C(C)(C)C(c2cccs2)=[N+]1[O-]` (stereo unspecified), for which the Potency was 0.082 µM (active).

Consider `COc1cccc(C(=O)Nc2nc3ccc(S(C)(=O)=O)cc3s2)c1`, for which the “activity change, positive = activation” value is -11.7%.

`COc1ccccc1CNS(=O)(=O)c1ccc(C)cc1`: the “activity change, positive = activation” value is -0.471%.

For the molecule `Cc1ccn2cc(-c3nonc3C)cc2c1`, the Potency was 23.1 µM (active).

Consider `COc1ccc2[nH]c3c(c2c1)CCN1C(=O)C(CC(=O)NCCCN(C)C)C[C@H](C(=O)N2CCOCC2)[C@@]31CCC1CCCC1` (stereo partly specified), for which the “activity change, positive = activation” value was 8.11%.

Turning to `COc1ccc(/C=N/OCC(=O)N(Cc2ccccc2)c2ccccc2C(=O)O)cc1`, the “activity change, positive = activation” value was 1.68%.

`COc1c(O)cc2oc(-c3ccc(O)c(O)c3)cc(=O)c2c1O`: the Potency was 20.6 µM (active).

`c1ccc(CN2CCC(N=C3NN=C(c4ccc5c(c4)OCCO5)CS3)CC2)cc1`: the “activity change, positive = activation” value is 0.435%.

As to `O=C(CSc1nc2ccccc2c(=O)n1-c1ccccc1F)N1CCOCC1`, the “activity change, positive = activation” value is 8.89%.

As to `COc1cccc(NC(=O)COC(=O)c2ccc3ccccc3n2)c1`, the “activity change, positive = activation” value is -0.83%.

Take `O=C(Nc1ccc2c(c1)OCCO2)c1cnccn1`: the Potency is 5.8 µM (active).

Regarding `CCN(C(=O)CSc1nnnn1-c1ccc(OC)cc1)C1CCS(=O)(=O)C1` (stereo unspecified), the “activity change, positive = activation” value is 0.218%.

Take `Cc1ccnc(NC(=O)c2ccco2)n1`: the “activity change, positive = activation” value is 4.05%.

In the case of `COc1ccc(C2=NN(c3nc4ccccc4s3)C(=O)C2)cc1`, the “activity change, positive = activation” value was -0.0195%.

Regarding `C/C(=N\NC(=O)Cc1ccc(Br)cc1)c1cccnc1`, the “activity change, positive = activation” value was 10.7%.

For the origin of these results see PubChem BioAssay AID504466 (National Center for Advancing Translational Sciences (NCATS), 2011).
